In test [1] the target is X-box-binding protein 1 (Homo sapiens) (UniProt P17861). Put plainly: ATG_Xbp1_CIS: Attagene CIS-FACTORIAL HepG2 Assay for human X-box Binding Protein 1 (XBP1) (AID 2282972; active = hit-call score of the fitted dose curve at least 0.9, where 1 is the maximum; inactive = score below 0.9). The note with it: HepG2 XBP1 cis-element reporter, Attagene multiplex; actives raise or lower the signal. A digest of the protocol: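 After a 24-hour chemical exposure of HepG2 cells carrying cis-regulated reporters, reporter mRNA levels are assessed. Quantification uses RT-PCR, 6-FAM labelling and capillary electrophoresis. Gain- or loss-of-signal is fitted against DMSO.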
Sequence of X-box-binding protein 1 (Homo sapiens) (P17861 whole entry, looked up): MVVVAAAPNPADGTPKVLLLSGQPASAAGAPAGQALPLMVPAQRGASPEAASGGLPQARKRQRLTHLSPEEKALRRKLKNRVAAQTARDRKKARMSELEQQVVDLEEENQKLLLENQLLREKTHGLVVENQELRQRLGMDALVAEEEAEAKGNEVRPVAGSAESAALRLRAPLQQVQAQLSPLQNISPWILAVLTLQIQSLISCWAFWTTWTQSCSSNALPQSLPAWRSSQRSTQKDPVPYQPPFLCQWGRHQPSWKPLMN

A short description of test [2]: ATG_M_19_TRANS: Attagene TRANS-FACTORIAL HepG2 Assay for M19 Transcription Factor (Internal Marker) (AID 2282974). The note with it: HepG2 Attagene TRANS-FACTORIAL M19 internal marker reporter. A digest of the protocol: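 Multiplexed TRANS format: HepG2 liver cells bearing transient GAL4-UAS reporter units, chemical treatment 24 h, reporter transcripts quantified by RT-PCR plus capillary electrophoresis. DMSO defines baseline.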

In test [3] the target is Glucocorticoid receptor (Homo sapiens) (UniProt P04150). Put plainly: ATG_GR_TRANS: Attagene TRANS-FACTORIAL HepG2 Assay for human Glucocorticoid Receptor (GR) (AID 2282978).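 Also: activators score as hits since higher reporter transcript over DMSO is fitted.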 The note with it: HepG2 Attagene TRANS GR reporter, mRNA transcription. The method, boiled down: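 Transiently transfected HepG2 cells express chimeric NR-GAL4 proteins acting on GAL4-UAS reporter units. Compounds are applied for 24 h. mRNA induction over DMSO is measured by capillary electrophoresis.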
Sequence of Glucocorticoid receptor (Homo sapiens) (P04150 whole entry, looked up, the tested form may be a part): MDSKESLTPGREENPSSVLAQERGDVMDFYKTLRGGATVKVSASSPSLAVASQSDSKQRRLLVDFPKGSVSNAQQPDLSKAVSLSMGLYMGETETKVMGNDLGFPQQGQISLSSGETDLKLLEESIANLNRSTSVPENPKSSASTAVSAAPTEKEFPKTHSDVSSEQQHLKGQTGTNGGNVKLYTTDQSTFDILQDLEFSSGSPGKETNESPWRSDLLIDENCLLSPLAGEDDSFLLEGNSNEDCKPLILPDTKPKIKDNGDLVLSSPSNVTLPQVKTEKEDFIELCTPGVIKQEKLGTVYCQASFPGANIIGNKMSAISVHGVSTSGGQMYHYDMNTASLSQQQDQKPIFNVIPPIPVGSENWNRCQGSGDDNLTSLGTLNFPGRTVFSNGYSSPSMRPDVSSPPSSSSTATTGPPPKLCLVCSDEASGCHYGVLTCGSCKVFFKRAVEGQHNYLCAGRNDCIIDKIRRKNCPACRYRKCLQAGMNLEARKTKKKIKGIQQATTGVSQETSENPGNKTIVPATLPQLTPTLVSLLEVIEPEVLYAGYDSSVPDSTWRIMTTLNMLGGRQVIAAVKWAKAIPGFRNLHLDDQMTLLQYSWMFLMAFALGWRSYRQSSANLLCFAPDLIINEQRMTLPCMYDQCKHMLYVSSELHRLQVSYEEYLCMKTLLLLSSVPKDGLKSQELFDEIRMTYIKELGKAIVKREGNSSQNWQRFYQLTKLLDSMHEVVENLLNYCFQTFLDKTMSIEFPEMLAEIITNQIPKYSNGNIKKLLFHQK

Test [4] addresses Oxysterols receptor LXR-alpha (Homo sapiens) (UniProt Q13133). Put plainly: ATG_LXRa_TRANS: Attagene TRANS-FACTORIAL HepG2 Assay for human Liver X Receptor alpha (LXRa) (AID 2282980). The note with it: HepG2 Attagene TRANS reporter, LXRa transactivation. The method, boiled down: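 HepG2 cells were transiently transfected with multiplexed reporter units driven by chimeric LXRa–GAL4 fusion proteins, then dosed for 24 h. Reporter mRNA was quantified by RT-PCR, fluorescent labelling and capillary electrophoresis; gain of signal fitted against DMSO baseline.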

Test [5] has as its target Estrogen-related receptor gamma (Homo sapiens) (UniProt P62508). Put plainly: ATG_ERRg_TRANS: Attagene TRANS-FACTORIAL HepG2 Assay for human Estrogen-Related Receptor gamma (ERRg) (AID 2282977).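 Also: hits increase reporter signal over DMSO so potencies reflect activators.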 The note with it: HepG2 Attagene TRANS reporter, ERRg transactivation. The method, boiled down: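 HepG2 cells transiently transfected with multiplexed GAL4-UAS reporter units and chimeric NR-Gal4 constructs were exposed to test chemicals for 24 h. Reporter mRNA was measured by RT-PCR, 6-FAM primer extension, HpaI digestion and capillary electrophoresis; gain-of-signal versus DMSO.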

Test [6] addresses Bile acid receptor (Homo sapiens) (UniProt Q96RI1). The test can be described thus: ATG_FXR_TRANS: Attagene TRANS-FACTORIAL HepG2 Assay for Farnesoid X Receptor (FXR) (AID 2282979).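 Also: hits raise reporter mRNA above DMSO so AC50 marks FXR activation.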 The note with it: HepG2 Attagene TRANS FXR-GAL4 reporter transcription. A digest of the protocol: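 HepG2 cells transiently transfected with reporter constructs in which a chimeric FXR-GAL4 protein drives a GAL4-UAS reporter; 24 h compound exposure. Reporter mRNA measured by RT-PCR, FAM labelling, HpaI digestion and capillary electrophoresis; gain-of-signal versus DMSO.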

Test [7] can be described thus: ATG_GAL4_TRANS: Attagene TRANS-FACTORIAL HepG2 Assay for GAL4 (Internal Marker) (AID 2282976). The note with it: HepG2 Attagene TRANS GAL4 internal marker reporter. A digest of the protocol: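 HepG2 cells transiently transfected with multiplexed GAL4-UAS reporter constructs were dosed for 24 h. Reporter mRNA was measured by RT-PCR, 6-FAM primer extension, HpaI digestion and capillary electrophoresis, and gain of signal was fitted relative to DMSO.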

Test [8] addresses Steroid hormone receptor ERR1 (Homo sapiens) (UniProt P11474). The test can be described thus: ATG_ERRa_TRANS: Attagene TRANS-FACTORIAL HepG2 Assay for human Estrogen-Related Receptor alpha (ERRa) (AID 2282971). The note with it: HepG2 Attagene TRANS reporter, ERRa transactivation. A digest of the protocol:
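HepG2 cells transiently transfected with multiplexed GAL4-UAS reporter units reading chimeric ERRa-Gal4 activity; 24 h compound exposure. Reporter mRNA measured by RT-PCR, 6-FAM labelling, HpaI digest and capillary electrophoresis; gain of signal fitted versus DMSO baseline.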

The target in test [9] is Estrogen receptor (Homo sapiens) (UniProt P03372). Put plainly: ATG_ERa_TRANS: Attagene TRANS-FACTORIAL HepG2 Assay for human Estrogen Receptor alpha (ERa) (AID 2282970). The note with it: HepG2 Attagene TRANS ERa GAL4 reporter, mRNA. The method, boiled down: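 HepG2 cells transiently transfected with multiplexed GAL4-UAS reporter units; ERa activity read via exogenous chimeric NR-Gal4 protein. After 24 hour compound exposure, reporter mRNA measured by RT-PCR with 6-FAM labelling and capillary electrophoresis; gain-of-signal fitted relative to DMSO.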
Sequence of Estrogen receptor (Homo sapiens) (P03372 whole entry, looked up, the tested form may be a part): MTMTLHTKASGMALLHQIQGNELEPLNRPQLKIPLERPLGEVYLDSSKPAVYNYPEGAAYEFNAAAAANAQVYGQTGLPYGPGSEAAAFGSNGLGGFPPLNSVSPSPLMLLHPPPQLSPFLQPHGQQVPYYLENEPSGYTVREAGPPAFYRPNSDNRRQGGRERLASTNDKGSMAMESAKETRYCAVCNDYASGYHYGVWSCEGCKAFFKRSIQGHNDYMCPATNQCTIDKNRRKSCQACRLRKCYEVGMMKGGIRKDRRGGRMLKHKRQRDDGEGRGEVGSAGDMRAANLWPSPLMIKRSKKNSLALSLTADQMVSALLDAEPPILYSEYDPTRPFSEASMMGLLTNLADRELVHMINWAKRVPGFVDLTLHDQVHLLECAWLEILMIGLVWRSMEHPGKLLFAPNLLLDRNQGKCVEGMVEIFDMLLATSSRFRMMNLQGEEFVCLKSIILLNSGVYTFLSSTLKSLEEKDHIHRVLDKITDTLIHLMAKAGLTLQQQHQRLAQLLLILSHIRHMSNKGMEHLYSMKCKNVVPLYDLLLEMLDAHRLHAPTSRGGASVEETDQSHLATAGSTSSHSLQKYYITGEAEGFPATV

Each structure is given as a SMILES string. Results filed as inconclusive are left out. Some structures have more than one record in an assay (separate samples or runs), and their calls can disagree. Active and inactive are the calls of the source. The calls were made as follows, unless noted: active = hit-call score of the fitted dose curve at least 0.9, where 1 is the maximum; inconclusive = response in the unintended direction; inactive = score below 0.9.

Sequence of Steroid hormone receptor ERR1 (Homo sapiens) (P11474 whole entry, looked up, the tested form may be a part): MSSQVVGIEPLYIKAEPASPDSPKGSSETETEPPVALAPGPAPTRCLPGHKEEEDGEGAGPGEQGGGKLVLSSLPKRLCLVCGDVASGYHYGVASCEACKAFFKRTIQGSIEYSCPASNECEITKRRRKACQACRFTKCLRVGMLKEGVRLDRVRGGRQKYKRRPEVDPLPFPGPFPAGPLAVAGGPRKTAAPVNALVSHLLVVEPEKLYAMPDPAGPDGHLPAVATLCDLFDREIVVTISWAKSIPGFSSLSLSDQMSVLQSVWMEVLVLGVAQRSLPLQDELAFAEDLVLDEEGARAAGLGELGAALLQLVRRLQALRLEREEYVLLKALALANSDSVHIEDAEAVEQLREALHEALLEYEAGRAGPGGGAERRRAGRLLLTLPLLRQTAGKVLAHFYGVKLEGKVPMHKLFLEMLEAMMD
Sequence of Bile acid receptor (Homo sapiens) (Q96RI1 whole entry, looked up, the tested form may be a part): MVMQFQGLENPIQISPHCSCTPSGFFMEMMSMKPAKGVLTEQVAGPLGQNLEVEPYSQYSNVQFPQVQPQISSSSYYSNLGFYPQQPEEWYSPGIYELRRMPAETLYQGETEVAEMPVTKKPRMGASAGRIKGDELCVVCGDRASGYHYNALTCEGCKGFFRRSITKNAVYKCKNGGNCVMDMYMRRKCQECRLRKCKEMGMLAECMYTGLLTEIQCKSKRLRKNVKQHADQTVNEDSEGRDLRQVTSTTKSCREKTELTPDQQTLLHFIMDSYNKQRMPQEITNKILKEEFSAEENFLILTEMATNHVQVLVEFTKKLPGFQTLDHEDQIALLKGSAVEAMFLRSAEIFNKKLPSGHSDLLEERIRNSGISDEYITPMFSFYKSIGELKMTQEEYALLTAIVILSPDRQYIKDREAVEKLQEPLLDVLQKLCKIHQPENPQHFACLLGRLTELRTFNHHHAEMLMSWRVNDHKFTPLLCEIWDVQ
Sequence of Oxysterols receptor LXR-alpha (Homo sapiens) (Q13133 whole entry, looked up, the tested form may be a part): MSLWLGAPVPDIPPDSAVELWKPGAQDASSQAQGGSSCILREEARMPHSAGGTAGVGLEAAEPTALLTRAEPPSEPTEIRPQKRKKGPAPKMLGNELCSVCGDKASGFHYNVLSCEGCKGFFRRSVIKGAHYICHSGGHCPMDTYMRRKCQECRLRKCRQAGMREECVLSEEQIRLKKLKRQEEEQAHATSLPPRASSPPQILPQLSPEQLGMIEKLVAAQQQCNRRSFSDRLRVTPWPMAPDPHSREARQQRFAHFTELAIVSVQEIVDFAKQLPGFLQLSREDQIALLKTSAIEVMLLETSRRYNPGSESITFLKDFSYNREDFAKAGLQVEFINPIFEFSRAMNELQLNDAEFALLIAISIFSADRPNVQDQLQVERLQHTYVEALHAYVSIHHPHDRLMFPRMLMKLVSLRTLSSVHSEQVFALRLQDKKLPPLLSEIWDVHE
Sequence of Estrogen-related receptor gamma (Homo sapiens) (P62508 whole entry, looked up, the tested form may be a part): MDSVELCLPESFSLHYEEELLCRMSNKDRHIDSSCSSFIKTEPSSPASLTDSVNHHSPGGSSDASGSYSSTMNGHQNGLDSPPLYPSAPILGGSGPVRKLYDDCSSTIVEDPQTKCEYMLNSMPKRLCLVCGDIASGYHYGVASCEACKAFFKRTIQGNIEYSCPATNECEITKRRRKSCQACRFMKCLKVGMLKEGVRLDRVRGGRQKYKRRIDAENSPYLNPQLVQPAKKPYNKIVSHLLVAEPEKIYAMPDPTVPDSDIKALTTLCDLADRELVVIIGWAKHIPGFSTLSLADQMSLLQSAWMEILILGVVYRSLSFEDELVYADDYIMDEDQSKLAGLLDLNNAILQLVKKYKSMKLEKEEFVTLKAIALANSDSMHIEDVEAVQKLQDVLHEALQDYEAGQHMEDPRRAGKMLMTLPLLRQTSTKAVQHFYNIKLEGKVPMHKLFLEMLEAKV

Regarding `CCCCCCCCCCCC[N+](C)(C)Cc1ccccc1`, the AC50 was 11.1 µM (active) in [1] and 168 µM (active) in [2]. Also, the result in [1], in test [2], in test [3] and in test [4] was inactive.

As for `CC(C)c1c(C(=O)Nc2ccccc2)c(-c2ccccc2)c(-c2ccc(F)cc2)n1CC[C@@H](O)C[C@@H](O)CC(=O)O`, the call in test [1], in test [2] and in test [3] was inactive.

On to `OCC(CO)(CBr)CBr`, for which the outcome in test [1], in test [2], in [5], in test [3], in test [6] and in test [4] was inactive.

Take `CCCCCCCCCCCC`: the compound was called inactive in test [1], in [2], in [7] and in test [3].

With `NS(=O)(=O)O`, the compound was called inactive in test [1], in test [2], in test [7], in [3] and in test [4].

As for `O=C(c1ccccc1)c1ccccc1`, the call in [1], in test [2], in test [7], in test [3] and in test [6] was inactive.

As to `CNNCc1ccc(C(=O)NC(C)C)cc1`, the outcome in [1], in test [2] and in test [3] was inactive.

For `CCCCC(CC)C(=O)O` (configuration not stated), the result in test [1], in [2], in test [7] and in test [4] was inactive.

On to `CCCCCCCCCCCCCC[n+]1ccccc1`, for which the compound was called inactive in test [8], in test [1], in test [2], in test [3], in test [6] and in test [4]. In addition, the AC50 in test [5] is 189 µM (active).

`CCCC=O`: the result in test [8], in test [1], in test [2], in test [7], in test [5] and in test [3] was inactive. Further, the result in test [4] was inactive.

On to `COC(=O)C(F)(F)C(F)(F)C(F)(F)C(F)(F)C(F)(F)F`, for which the call in test [8], in [1] and in test [2] was inactive.

With `CC=O`, the outcome in test [1], in [2] and in test [3] was inactive.

Take `NC(C(F)(F)F)C(F)(F)F`: the compound was classed as inactive in test [8] and in test [1].

As for `CCO[Si](C)(C)OCC`, the result in [1], in test [2], in [5] and in test [3] was inactive.

For `O=C1NS(=O)(=O)c2ccccc21`, the compound was called inactive in [1], in test [2] and in test [4].

With `CS(=O)(=O)c1ccc([C@@H](CC2CCCC2)C(=O)Nc2cnccn2)cc1Cl`, the AC50 in test [1] is 70.7 µM (active). The call in test [5] and in test [3] was inactive.

In the case of `C[C@]12CC[C@@H]3c4ccc(O)cc4CC[C@H]3[C@@H]1C[C@@H](O)[C@@H]2O`, the compound was called inactive in test [1], in test [2], in test [7], in test [3] and in test [4].

As for `NNC(=O)CCCCC(=O)NN`, the compound was classed as inactive in [8], in test [1], in test [2], in test [7] and in test [6].

`O=S(=O)(O)c1ccccc1`: the compound was classed as inactive in test [1], in test [7], in test [5], in [3] and in [6].

As to `O=C(CCCN1CCC(O)(c2ccc(Cl)cc2)CC1)c1ccc(F)cc1`, the AC50 in [1] was 50.3 µM (active). Also, the call in [2] was inactive.

Consider `CCC1CO1` (configuration not stated), for which the compound was called inactive in test [1], in [7], in test [3] and in [6].

`O=C(NO)c1ccccc1`: the compound was called inactive in test [8], in [1], in [2], in test [5], in [3] and in [6].

On to `CCCCCCCCCCCC(=O)O`, for which the AC50 in [1] is 87 µM (active). For the same compound, the outcome in test [1], in test [2], in [7] and in test [4] was inactive.

Take `O=C1OC(=O)C(F)(F)C1(F)F`: the result in [8], in test [1], in test [2], in test [3], in test [6] and in test [4] was inactive.

As to `CN(C)c1ccc(C(=C2C=CC(=[N+](C)C)C=C2)c2ccccc2)cc1`, the AC50 in test [1] is 1.94 µM (active). The outcome in test [1], in [7], in test [5], in [3] and in test [6] was inactive.

With `OCCN1CN(CCO)CN(CCO)C1`, the half-maximal activity concentration (AC50) in test [1] is 164 µM (active). Moreover, the call in test [2], in [3], in test [6] and in [4] was inactive.

For `Cc1ccc(S(=O)(=O)O)cc1`, the outcome in test [1], in [7] and in test [4] was inactive.

As to `COCC1CCC(CO)CC1` (configuration not stated), the compound was called inactive in test [9], in test [1] and in test [4].

For the compound `c1ccc2c(c1)CCC2`, the outcome in test [1], in test [2], in [7], in test [3] and in [6] was inactive.

Turning to `Cn1sccc1=O`, the compound was classed as inactive in test [8], in test [2] and in [3]. Besides, in test [1], the AC50 is 160 µM (active).

As usually defined, the AC50 is the concentration at which the activity in the assay is half-maximal.

The record behind these values is PubChem BioAssay (EPA / NIEHS).
